Screens deposited in PubChem BioAssay by National Center for Advancing Translational Sciences (NCATS).
FLuc counter – inhibits or activates purified firefly luciferase, miR-21 counter-screen | 360,000 compounds, 6.9% hits | Potency, µM (titrated, usually from 57.5 µM), actives largely listed as inhibitors | AID 588342 | purified FLuc, Km substrates, luminescence inhibition | P08659; further: nearly all actives have a fitted effect of over 55% in size
Target sequence (P08659 whole entry, looked up): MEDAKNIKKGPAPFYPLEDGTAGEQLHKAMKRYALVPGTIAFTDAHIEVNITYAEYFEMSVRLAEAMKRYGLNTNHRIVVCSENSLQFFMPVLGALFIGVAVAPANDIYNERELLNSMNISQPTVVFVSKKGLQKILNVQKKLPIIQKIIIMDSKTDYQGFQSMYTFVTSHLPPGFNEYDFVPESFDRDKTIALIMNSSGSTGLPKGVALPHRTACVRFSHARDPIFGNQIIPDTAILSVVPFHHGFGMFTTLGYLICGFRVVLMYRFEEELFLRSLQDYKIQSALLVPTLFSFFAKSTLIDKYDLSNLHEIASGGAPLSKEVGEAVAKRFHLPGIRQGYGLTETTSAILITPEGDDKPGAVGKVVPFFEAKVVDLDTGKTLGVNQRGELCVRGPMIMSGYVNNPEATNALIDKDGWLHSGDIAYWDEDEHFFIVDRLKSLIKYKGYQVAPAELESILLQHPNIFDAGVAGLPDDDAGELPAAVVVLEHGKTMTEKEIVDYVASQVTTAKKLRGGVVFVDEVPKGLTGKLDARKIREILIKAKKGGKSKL
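Purified P. pyralis luciferase, 10 nM final, with Km-level 10 uM D-luciferin and 10 uM ATP in 50 mM Tris acetate pH 7.5, 10 mM Mg acetate, 0.01% Tween-20, 0.05% BSA; 6-point qHTS titration about 60 µM downward; luminescence read.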
NPC1 promoter act – activators of NPC1 promoter; 320,000 compounds, 2.4% hits; Huh7 NPC1 promoter luciferase reporter, 24 h; Potency, µM (series often up to 9.22 µM), hits mostly activators; further: nearly all actives have a fitted effect of over 60% in size
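Luminescence read-out of NPC1 promoter-driven luciferase in stably transfected Huh7 cells; compounds delivered in DMSO and left 24 h at 37C, 5% CO2, qHTS titration format.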
Rab9 prom act – activates the Rab9 promoter | 320,000 compounds, 2.8% hits | Potency, µM (highest dose often 9.22 µM), most hits filed as activators | Huh7 Rab9 promoter-luciferase reporter, luminescence, 24 h | AID 485297; further: nearly all actives have a fitted effect of over 60% in size
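Using Huh7 cells stably transfected with Rab9 promoter–luciferase, compounds were incubated 24 h at 37 °C, 5% CO2; luciferase luminescence was read 10 min after reagent addition.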
SMN2 splice up – increases expression of the SMN2 splice variant; HEK293 SMN2-luciferase splicing reporter, luminescence, 30-36 h; Potency, µM (series often up to 46.1 µM), hits mostly activators; 210,000 compounds, 2.8% hits; AID 1458; further: nearly all actives have a fitted effect of over 55% in size
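HEK293 cells carry an SMN2 minigene-luciferase reporter in which exon 7 inclusion puts luciferase in frame. Cells were seeded at 2000 cells/well, attached for 10-12 hours, then exposed to compounds for 30-36 hours at 37C before ONE-Glo luminescence.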
ELG1 genotoxic – genotoxicity induction in ELG1-luciferase HEK293T cells; HEK293T ELG1-luciferase reporter, luminescence, 16 h; Potency, µM (highest dose often 46 µM), actives largely listed as activators; 330,000 compounds, 1.3% hits; AID 504466; further: nearly all actives have a fitted effect of over 60% in size
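Luminescence read-out: rising ELG1-luciferase signal, reflecting elevated ELG1 protein under genetic stress, flags genotoxic compounds. Cells were treated for 16 hr at 37 °C before ONE-Glo detection.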
Each line names hits and unclear results; the compound was inactive in the other large screens. Only some compounds are listed: those with a hit (about 7.5% of all), similar ones and a draw of the others. The call rests on the fitted dose curve; in most records, active means well fitted curve in the direction sought with a large enough effect; inconclusive means small, poorly fitted or top-dose-only effect, or another doubt; inactive means no such curve, though single readings can be large; an effect the other way counts as inactive or inconclusive.

O=C(c1ccccc1)c1cnc(-c2ccccc2)s1	FLuc counter 1.2µM, NPC1 promoter act 0.5µM, Rab9 prom act 0.32µM, SMN2 splice up 13µM, ELG1 genotoxic 2.1µM
COc1cccc(Cn2cnc3c2c(=O)n(C)c(=O)n3C)c1	none (no result: NPC1 promoter act, Rab9 prom act, ELG1 genotoxic)
CCCCC(CC)CNC(=O)c1ccc2c(=O)n(CCOC)c(=O)[nH]c2c1 (stereo not given)	SMN2 splice up 3.98µM (no result: NPC1 promoter act, Rab9 prom act, ELG1 genotoxic)
Cc1ccnc(NC(=O)Nc2ccc(Br)cc2Cl)c1	FLuc counter 0.477µM, NPC1 promoter act 1µM, Rab9 prom act 0.631µM, SMN2 splice up 2.24µM, ELG1 genotoxic inconclusive
Cc1nn(C)c(C(=O)Nc2ccn(C34CC5CC(CC(C5)C3)C4)n2)c1[N+](=O)[O-]	none
Cc1cc(C)n2nc(-c3ccc(Cl)cc3)cc2n1	FLuc counter 3.8µM, NPC1 promoter act 4µM, Rab9 prom act 3.5µM, ELG1 genotoxic 15µM (no result: SMN2 splice up)
COc1ccccc1C(=O)NCC(=O)N/N=C/c1ccc2c(c1)OCO2	FLuc counter 17µM (no result: SMN2 splice up)
CC1CCN(C(=O)CSc2nnc3c(n2)[nH]c2ccc(F)cc23)CC1	none (no result: SMN2 splice up)
Cc1nnc2c3ccccc3c(-c3ccc(O)cc3)nn12	ELG1 genotoxic inconclusive
CCOC(=O)c1ccc2[nH]c3ccccc3c2c1	FLuc counter 19µM, Rab9 prom act inconclusive, SMN2 splice up inconclusive
COc1ccc(CNc2ncnc3c2[nH]c2ccccc23)cc1	FLuc counter inconclusive (no result: SMN2 splice up)
Cc1ccc(NS(=O)(=O)c2cccc(C(=O)NCC(c3ccc(F)cc3)N3CCOCC3)c2)cc1 (stereo not given)	none (no result: SMN2 splice up)
C/C(=N\NC(=O)c1cc(-c2cccs2)nc2ccccc12)c1ccccn1	FLuc counter 23.9µM
CCOc1ccc(N2C(=O)CCC2=O)cc1	none
COc1cccc2oc3ccc(C#Cc4ccccn4)cc3c(=O)c12	FLuc counter 1.1µM, NPC1 promoter act 0.79µM, Rab9 prom act 1.8µM, ELG1 genotoxic inconclusive (no result: SMN2 splice up)
COc1ccccc1-n1cnnc1SCc1csc(-c2ccccc2)n1	none
O=C(COC(=O)c1ccc(Cl)nc1)Nc1ccc2c(c1)CCC2	none (no result: FLuc counter, NPC1 promoter act, Rab9 prom act, SMN2 splice up)
Cc1ccc(C(=O)Nc2nc(-c3cccnc3)cs2)o1	FLuc counter 21.3µM
O=C(Cc1c(F)cccc1Cl)NNC(=S)Nc1ccc(S(=O)(=O)Nc2ncccn2)cc1	none (no result: SMN2 splice up)
CC1(C)CNc2cc([N+](=O)[O-])ccc2S1	FLuc counter 27µM, NPC1 promoter act inconclusive, Rab9 prom act inconclusive, ELG1 genotoxic inconclusive
COC(=O)CC[C@@H](C)[C@@H]1CC[C@@H]2[C@@H]3CC[C@H]4C[C@@H](O)CC[C@@]4(C)[C@@H]3CC[C@]21C	none (no result: FLuc counter, NPC1 promoter act, Rab9 prom act, ELG1 genotoxic)
N/C(=N\N=C/c1ccc(F)cc1)N/N=C\c1ccc(F)cc1	FLuc counter 6µM (no result: SMN2 splice up)
COc1ccc(NC(=O)c2c(NCc3cccc(OC)c3)sc3c2CCC3)cc1	none (no result: NPC1 promoter act, Rab9 prom act, SMN2 splice up, ELG1 genotoxic)
COc1cc(CNc2ccc(C)c(C)c2)cc(OC)c1OC	none
CCn1c(=O)cc(OCC(=O)NCCCN2CC(C)CC(C)C2)c2ccccc21 (stereo not given)	SMN2 splice up inconclusive, ELG1 genotoxic 16.4µM
CCOC(=O)/C=C(\C)Sc1cc(O)c2ccccc2c1O	FLuc counter 9.5µM (no result: SMN2 splice up)
CCOc1ccc(OCCC(=O)OCC(=O)Nc2ccc3c(c2)OCO3)cc1	FLuc counter 24µM (no result: SMN2 splice up)
Cc1cc(C)cc(NC(=O)C2CCCN(c3nnc(C)c4c(C)n(-c5ccccc5)nc34)C2)c1 (stereo not given)	none (no result: NPC1 promoter act, Rab9 prom act, SMN2 splice up, ELG1 genotoxic)
Cc1ccc(-c2nnc(Nc3ccc4c(c3)OCO4)c3ccccc23)cc1S(N)(=O)=O	FLuc counter 24µM
CCN(C(=O)c1cc2c(s1)-c1ccccc1OC2)c1cc(Cl)ccc1OC	none (no result: NPC1 promoter act, Rab9 prom act, ELG1 genotoxic)
COc1ccc(CC(=O)Nc2ccc(-c3csc(C)n3)cc2)cc1	none (no result: SMN2 splice up)
O=C(NN=C1C2CC3CC(C2)CC1C3)c1ccncc1	none
c1ccc(-c2nnc(-c3ccccc3)o2)cc1	FLuc counter 5.4µM, NPC1 promoter act 1.6µM, Rab9 prom act 1.4µM, SMN2 splice up 13µM, ELG1 genotoxic inconclusive
COc1cc(NC(=O)c2nccnc2N)cc(C(=O)Nc2cccc(C(F)(F)F)c2)c1	FLuc counter 10.7µM (no result: SMN2 splice up)
COc1ccc(-c2ccc(SCC(=O)NC3CCCCC3)nn2)cc1OC	FLuc counter 5.36µM, Rab9 prom act inconclusive (no result: SMN2 splice up)
O=c1nccc(N/N=C/c2ccccc2O)[nH]1	FLuc counter inconclusive (no result: SMN2 splice up)
